From PubChem
Sfp PPTase inh = Sfp phosphopantetheinyl transferase inhibition; Q9F4F7; Biochemical Sfp PPTase activity, qHTS; Potency, µM, most hits filed as inhibitors; 310,000 tested, 3.5% active;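 also: the enzyme is Sfp with the accession as filed and its product quenches rhodamine fluorescence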
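Step 1, compound plus 15 nM Sfp-PPTase, 15 min, room temperature. Step 2, add rhodamine-CoA (5 uM) and BHQ-2-YbbR (12.5 uM). Step 3, read 525/598 nm fluorescence at 0 and 30 min.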
JMJD2A Tudor = JMJD2A Tudor domain (human) inhibition. AID 504339. AlphaScreen JMJD2A-Tudor / H3K4me3 peptide binding. O75164. Potency, µM (titrated, usually from 114 µM), actives largely listed as inhibitors. 390,000 tested, 4.4% active; also: nearly all actives have a fitted effect of over 50% in size
HP1b binding inh = HP1-beta chromodomain-methylated histone interaction inhibition; P83916; AlphaScreen HP1-beta / biotin-H3K9me3 peptide binding; Potency, µM (titrated, usually from 114 µM), hits mostly inhibitors; 390,000 tested, 0.56% active; AID 540317; also: nearly all actives have a fitted effect of over 70% in size
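AlphaScreen: HP1-beta (50 nM) preformed 30 min with biotin-H3(1-18)K9me3 peptide (50 nM) in PBS pH 7.4, 0.01% Tween-20. Compound added for 30 min at RT, then streptavidin donor/nickel chelate acceptor beads (10 ug/mL) for 30 min.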
G9a inh = blocks human histone lysine methyltransferase G9a | Q96KQ7 | G9a H3K9 monomethylation, AlphaScreen, 2 h | Potency, µM (highest dose often 102 µM), hits mostly inhibitors | 350,000 tested, 8.8% active; also: nearly all actives have a fitted effect of over 75% in size
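AlphaScreen detection with an anti-monomethyl H3K9 antibody quantified product after a 2 h room-temperature reaction containing 500 nM biotinylated H3K9 peptide, 20 µM SAM and 20 nM enzyme, which had been preincubated 15 min with compound.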
BAZ2B inh = blocks human BAZ2B | Potency, µM (top dose mostly 114 µM), actives largely listed as inhibitors | AlphaScreen BAZ2B-H3K14Ac peptide displacement | 360,000 tested, 4.4% active | Q9UIF8; also: nearly all actives have a fitted effect of over 60% in size
Target sequence (Q9UIF8 whole entry, looked up): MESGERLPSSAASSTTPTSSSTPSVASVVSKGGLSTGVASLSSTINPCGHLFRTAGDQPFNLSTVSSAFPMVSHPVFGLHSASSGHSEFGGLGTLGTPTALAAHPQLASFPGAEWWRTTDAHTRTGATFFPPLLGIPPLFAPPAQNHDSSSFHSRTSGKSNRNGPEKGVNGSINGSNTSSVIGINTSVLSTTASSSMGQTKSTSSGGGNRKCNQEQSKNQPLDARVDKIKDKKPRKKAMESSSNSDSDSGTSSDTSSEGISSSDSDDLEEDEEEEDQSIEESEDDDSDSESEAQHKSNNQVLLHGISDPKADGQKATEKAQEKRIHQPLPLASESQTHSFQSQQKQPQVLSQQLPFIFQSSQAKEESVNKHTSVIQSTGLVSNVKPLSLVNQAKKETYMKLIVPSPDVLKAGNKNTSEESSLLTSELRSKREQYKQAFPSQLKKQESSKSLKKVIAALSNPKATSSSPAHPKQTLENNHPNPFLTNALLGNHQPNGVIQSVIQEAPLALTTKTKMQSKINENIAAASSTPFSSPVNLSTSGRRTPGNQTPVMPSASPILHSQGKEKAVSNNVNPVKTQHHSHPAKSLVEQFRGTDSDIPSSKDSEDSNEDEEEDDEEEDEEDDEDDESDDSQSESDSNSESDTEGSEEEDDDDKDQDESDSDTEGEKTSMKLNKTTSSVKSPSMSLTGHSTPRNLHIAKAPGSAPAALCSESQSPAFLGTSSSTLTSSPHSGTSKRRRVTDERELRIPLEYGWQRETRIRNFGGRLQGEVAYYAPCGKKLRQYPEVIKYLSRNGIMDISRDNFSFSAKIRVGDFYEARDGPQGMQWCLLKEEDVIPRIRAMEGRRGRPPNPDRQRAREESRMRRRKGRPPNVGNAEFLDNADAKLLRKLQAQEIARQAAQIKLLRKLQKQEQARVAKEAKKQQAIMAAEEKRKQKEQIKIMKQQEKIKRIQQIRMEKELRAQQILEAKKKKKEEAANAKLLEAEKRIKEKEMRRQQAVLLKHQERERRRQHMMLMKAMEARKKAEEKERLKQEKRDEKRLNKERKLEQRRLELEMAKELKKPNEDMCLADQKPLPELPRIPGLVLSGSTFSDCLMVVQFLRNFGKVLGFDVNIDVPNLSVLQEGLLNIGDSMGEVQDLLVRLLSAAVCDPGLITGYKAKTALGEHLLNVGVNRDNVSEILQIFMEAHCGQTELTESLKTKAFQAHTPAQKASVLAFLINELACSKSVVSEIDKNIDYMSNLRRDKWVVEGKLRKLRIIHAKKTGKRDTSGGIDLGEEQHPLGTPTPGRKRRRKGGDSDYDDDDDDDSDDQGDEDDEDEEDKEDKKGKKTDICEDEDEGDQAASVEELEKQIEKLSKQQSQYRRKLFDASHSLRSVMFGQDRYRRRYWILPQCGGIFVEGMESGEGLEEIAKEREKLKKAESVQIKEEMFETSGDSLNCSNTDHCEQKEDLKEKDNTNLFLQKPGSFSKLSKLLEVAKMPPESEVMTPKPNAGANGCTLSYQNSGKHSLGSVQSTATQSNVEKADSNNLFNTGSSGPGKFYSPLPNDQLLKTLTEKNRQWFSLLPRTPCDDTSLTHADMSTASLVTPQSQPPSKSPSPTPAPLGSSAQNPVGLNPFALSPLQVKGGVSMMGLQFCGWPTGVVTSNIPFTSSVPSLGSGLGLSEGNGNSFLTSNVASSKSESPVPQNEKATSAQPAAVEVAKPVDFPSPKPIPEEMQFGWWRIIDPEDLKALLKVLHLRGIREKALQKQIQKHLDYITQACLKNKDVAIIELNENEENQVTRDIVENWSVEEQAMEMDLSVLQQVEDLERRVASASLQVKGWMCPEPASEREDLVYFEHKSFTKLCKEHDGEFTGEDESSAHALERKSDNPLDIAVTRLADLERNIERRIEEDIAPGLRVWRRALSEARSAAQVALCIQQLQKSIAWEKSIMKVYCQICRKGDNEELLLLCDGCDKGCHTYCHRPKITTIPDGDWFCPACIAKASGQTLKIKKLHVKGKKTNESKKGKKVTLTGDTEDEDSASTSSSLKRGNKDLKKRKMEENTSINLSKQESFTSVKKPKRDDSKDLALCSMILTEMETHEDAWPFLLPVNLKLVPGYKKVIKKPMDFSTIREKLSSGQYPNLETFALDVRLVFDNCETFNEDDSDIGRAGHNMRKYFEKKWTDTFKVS
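BAZ2B 50 nM plus b-H3(5-23)K14Ac 50 nM, PBS pH 7.4/0.01% Tween-20, 30 min RT; compound added (max 110 uM), 30 min RT; streptavidin donor/Ni-chelate acceptor beads 10 ug/mL final, 20 min dark; AlphaScreen read.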
Of the large screens only hits and unclear results are named; the others gave an inactive call. Only some compounds are listed: those with a hit (about 12% of all), similar ones and a draw of the others. Calls follow the shape of the dose curve; as a rule, active = well fitted curve in the direction sought with a large enough effect; inconclusive = small, poorly fitted or top-dose-only effect, or another doubt; inactive = no such curve, though single readings can be large; an effect the other way counts as inactive or inconclusive.

Cc1ccc(NC(=O)[C@H](CC(C)C)NC(=O)[C@@H]2Cc3ccccc3CN2)cc1	G9a inh 32µM, BAZ2B inh inconclusive
COc1ccc(CCNC(=O)c2ccc3nc(CCc4ccccc4)oc3c2)cc1OC	none (no result: Sfp PPTase inh)
COc1ccc(OC)c(C2CC(=O)C3=C(C2)NC(=O)CC3c2ccc(O)c(OC)c2)c1 (stereo not given)	BAZ2B inh inconclusive
COc1ccc(CCNC(c2ccc(F)cc2)c2nnc(-c3ccccc3Cl)o2)cc1OC (stereo not given)	none (no result: Sfp PPTase inh)
CCOc1ccc2c(c1)C(NC(C)=O)C(=O)N2CCN1CCOCC1 (stereo not given)	Sfp PPTase inh inconclusive, JMJD2A Tudor 14.1µM, G9a inh 15.8µM, BAZ2B inh 10µM
COc1ccc(N2CCN(C(=O)c3ccc4c(c3)[nH]c(=S)n3c5ccccc5nc43)CC2)cc1	G9a inh 12.6µM, BAZ2B inh inconclusive (no result: JMJD2A Tudor, HP1b binding inh)
CCOc1ccc(CNC(=O)Cn2c(=O)c3cccn3c3ccccc32)cc1	JMJD2A Tudor inconclusive
O=C1c2cccnc2C(=O)N1Cc1ccc(F)cc1S(=O)(=O)NCc1ccco1	BAZ2B inh inconclusive
CC1=CC(C)(C)N2C(=O)C3(NCCc4c3[nH]c3ccccc43)c3cc(C)cc1c32 (stereo not given)	G9a inh inconclusive, BAZ2B inh 56µM
CCOC(=O)C(=NCC1CCCO1)NNc1cc(Cl)ccc1Cl (stereo not given)	JMJD2A Tudor inconclusive, G9a inh 35µM, BAZ2B inh inconclusive
Cc1ccccc1NC(=O)c1c(NC(=O)c2cccs2)sc2c1CCC(C)C2 (stereo not given)	none (no result: Sfp PPTase inh)
O=C(NC(=S)NNC(=O)c1ccccc1O)c1ccccc1	JMJD2A Tudor 32µM, G9a inh 32µM, BAZ2B inh inconclusive
O=c1c2ccccc2nnn1CSc1nnc2sc3ccccc3n12	G9a inh 7.1µM (no result: JMJD2A Tudor, HP1b binding inh)
O=c1[nH]c(SCc2ccccc2)nc2c1sc1ccccc12	G9a inh 50µM
C#CCOCCOCCOCCNc1nc(N2CCN(C(=O)Cn3cc(CC(C)O)nn3)CC2)nc(N2CCN(C(=O)[C@H]([C@@H](C)CC)n3cc(CCCCN)nn3)CC2)n1 (stereo not given in full)	none (no result: Sfp PPTase inh, G9a inh, BAZ2B inh)
CN1CCCN(C(c2ccccc2)c2ccc(Cl)cc2)CC1 (stereo not given)	JMJD2A Tudor 79.4µM, G9a inh inconclusive, BAZ2B inh inconclusive
CC(C)(C)C1CCC(CN2C(Nc3ccccc3)=NC[C@@H]2Cc2ccccc2)CC1 (stereo not given in full)	none (no result: Sfp PPTase inh, G9a inh, BAZ2B inh)
CCOC1=NC(=C(c2ccccc2)c2ccccc2)OC1=O	JMJD2A Tudor 25.1µM (no result: Sfp PPTase inh, G9a inh, BAZ2B inh)
CCOc1ccc(C(=O)NN2C(=O)C3C4C=CC(O4)C3C2=O)cc1 (stereo not given)	Sfp PPTase inh 28.2µM, G9a inh 6.31µM
CCc1nc2n[nH]c(N)c2c2c1CSC(C)(C)C2	none
COc1cccc(/C=N/NC(=O)C(=O)N2CCCC2)c1O	JMJD2A Tudor 79µM, G9a inh inconclusive, BAZ2B inh 16µM
COc1ccc2c(=O)cc(C(=O)O)oc2c1	G9a inh 56.2µM
CCOc1cc(C(=O)OCC(=O)NCc2ccco2)cc(OCC)c1OCC	JMJD2A Tudor 56µM, HP1b binding inh inconclusive, G9a inh 50µM, BAZ2B inh 28µM
C=C(C)CSc1nnc(CCNC(=O)OC(C)(C)C)o1	none
O=C(NNc1nc(-c2ccccc2)cs1)c1ccc(F)cc1	Sfp PPTase inh inconclusive, G9a inh 20µM
NS(=O)(=O)c1ccc(N=NN2CCCCC2)cc1	G9a inh inconclusive
Cc1ccc(C(=O)[C@@H]2[C@H]3C4COC(O4)C(=O)[C@@H]3[C@H]3C=Cc4ccccc4N32)cc1 (stereo not given in full)	none (no result: JMJD2A Tudor, HP1b binding inh, G9a inh, BAZ2B inh)
NC(=O)C(=CNc1nc(-c2ccc(Cl)c(Cl)c2)cs1)C(N)=O	Sfp PPTase inh 22.4µM, BAZ2B inh 44.7µM (no result: JMJD2A Tudor, HP1b binding inh, G9a inh)
CCOC(=O)c1cncc(C(=O)O)c1	G9a inh inconclusive
Cc1nc(C)c(C(=O)C2=C(O)C(=O)N(CCN3CCOCC3)C2c2ccco2)s1 (stereo not given)	JMJD2A Tudor inconclusive, G9a inh inconclusive
COc1ccc(C2NC(=S)NC3=C2CCCC3=C2SCCS2)cc1 (stereo not given)	G9a inh inconclusive, BAZ2B inh 32µM
O=C(O)c1cccc(-n2cccc2/C=N/O)c1	JMJD2A Tudor 32µM, HP1b binding inh inconclusive, G9a inh inconclusive, BAZ2B inh 45µM
O=C(N/N=C/c1ccc(N2CCOCC2)s1)c1ccccc1Br	Sfp PPTase inh 35µM, G9a inh inconclusive
O=C(COc1ccc(Cl)cc1Cl)OCC(=O)N1CCCc2ccccc21	none
O=C(Nc1ccc(Cl)c(S(=O)(=O)N2CCOCC2)c1)c1ccccc1-c1ccc(C(F)(F)F)cc1	none
O=C(Oc1cccc(F)c1)c1ccc2c(=O)n3c(nc2c1)CCC3	G9a inh inconclusive (no result: Sfp PPTase inh)
CC(=O)Oc1ccc2c(=O)c(Oc3ccccc3)c(C)oc2c1OC(C)=O	Sfp PPTase inh inconclusive, JMJD2A Tudor inconclusive, G9a inh 3.16µM
O=S(=O)(c1ccc(Cl)cc1)c1nc(-c2cccs2)oc1N1CCCCC1	JMJD2A Tudor inconclusive, HP1b binding inh inconclusive, G9a inh 14µM, BAZ2B inh 14µM (no result: Sfp PPTase inh)
CN(C)C(CNS(=O)(=O)c1ccc2ccccc2c1)c1ccccc1 (stereo not given)	G9a inh inconclusive, BAZ2B inh inconclusive
CCn1c(C)cc(/C=C2\SC(=O)N(CC(=O)Nc3ccc(C)c(C)c3)C2=O)c1C	Sfp PPTase inh inconclusive
O=C(c1ccccc1)c1cc(F)c(N2CCOCC2)cc1Cl	none
CC1CN(C(=O)COC(=O)c2cc3ccccc3cc2O)CC(C)O1 (stereo not given)	none (no result: Sfp PPTase inh, G9a inh, BAZ2B inh)
O=C(O)c1ccc(Nc2nc(-c3ccc([N+](=O)[O-])cc3)nc3ccccc23)cc1	Sfp PPTase inh 50µM, JMJD2A Tudor inconclusive, BAZ2B inh 50µM
Cc1ccc(S(=O)(=O)N2CCN(CC(=O)NC(=O)NCc3ccco3)CC2)cc1C	JMJD2A Tudor inconclusive
c1ccc(Nc2ncnc3[nH]ncc23)cc1	G9a inh 50.1µM
Oc1ccccc1/C=N/n1cnnc1	JMJD2A Tudor 79µM, G9a inh 50µM
CCC1Nc2ncnc(N3CCOCC3)c2N(Cc2ccccc2)C1=O (stereo not given)	none (no result: Sfp PPTase inh)
CCCS(=O)(=O)c1c(S(=O)(=O)CCC)c2ccc(C(N)=O)cn2c1C(=O)OC	none (no result: BAZ2B inh)
CCn1cc([C@@H]2C[C@H]3CN(Cc4cccc(Cl)c4)C(=O)[C@]34CCCN24)cn1	none (no result: G9a inh)
O=C(O)COc1ccc(Br)cc1/C=N/O	G9a inh 56.2µM, BAZ2B inh inconclusive
CC(c1ccccc1)N1CCc2[nH]c(=S)[nH]c(=O)c2C1 (stereo not given)	Sfp PPTase inh inconclusive, G9a inh 40µM
